Screening data: PubChem BioAssay, National Center for Advancing Translational Sciences (NCATS)
The full list was thinned out, with hits kept by preference.
RE007 growth inh: qHTS Assay for Inhibitors of the HIV-1 protein Vpr; Potency, µM (titrated, usually from 92.2 µM), most hits filed as inhibitors; 0.21% of 360,000 active; S. pombe RE007 Vpr strain, BacTiter-Glo ATP luminescence, 24 h; active = well fitted falling curve with a large enough effect; inconclusive = small, poorly fitted or top-dose-only effect; inactive = no such curve, though single readings can be large or run the other way; also: nearly all actives have a fitted effect of over 50% in size
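Fission yeast RE007 carrying one integrated HIV-1 vpr copy, seeded at OD 0.01 in PMG+AL medium with 23 nL pinned compound. Grown 24 h at 30 degrees; viability read by BacTiter-Glo luminescence after 5 min.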
LmPK inhibitor: qHTS Assay for Inhibitors of Leishmania Mexicana Pyruvate Kinase (LmPK); Q27686; Potency, µM (doses to about 57.5 µM), hits mostly inhibitors; purified LmPK, Kinase-Glo ATP luminescence, 1 h; 0.37% of 290,000 active
Target sequence (Q27686 whole entry, looked up): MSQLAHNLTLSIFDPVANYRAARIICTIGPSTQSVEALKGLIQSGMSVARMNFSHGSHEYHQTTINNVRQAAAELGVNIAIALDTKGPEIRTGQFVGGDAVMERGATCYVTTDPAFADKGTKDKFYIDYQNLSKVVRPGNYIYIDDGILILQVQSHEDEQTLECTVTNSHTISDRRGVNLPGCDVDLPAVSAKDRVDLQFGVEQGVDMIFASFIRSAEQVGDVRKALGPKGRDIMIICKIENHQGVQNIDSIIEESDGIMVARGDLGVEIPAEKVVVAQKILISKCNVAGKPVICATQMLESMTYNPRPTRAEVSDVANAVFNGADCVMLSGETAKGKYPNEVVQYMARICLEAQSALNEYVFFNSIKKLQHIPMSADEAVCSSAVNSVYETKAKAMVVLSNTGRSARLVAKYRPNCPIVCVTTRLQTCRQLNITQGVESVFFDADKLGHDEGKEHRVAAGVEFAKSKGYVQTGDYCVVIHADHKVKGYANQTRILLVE
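Purified LmPK (0.1 nM) with 0.5 mM PEP and 0.1 mM ADP in imidazole buffer pH 7.2 with MgCl2/KCl, 1 h at room temperature. ATP formed was read by luciferase luminescence and normalized to no-enzyme and uninhibited controls.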
FBPA Giardia inh: qHTS Assay for Inhibitors of Fructose-1,6-bisphosphate Aldolase from Giardia Lamblia | AID 2451, 2010 | purified Giardia FBPA | Potency, µM (doses to about 59.6 µM), usual class: inhibitors | 0.71% of 290,000 active; also: nearly all actives have a fitted effect of over 55% in size
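Giardia FBPA (40 nM reagent) was preincubated 10 min at RT with compound (up to 57.5 uM final), then substrate plus GAPDH/TPI/NAD/arsenate coupling system with diaphorase/resazurin was added; resorufin fluorescence (525/598 nm) was read after 20 min.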
Cycloheximide cs: Cycloheximide Counterscreen for Small Molecule Inhibitors of Shiga Toxin; cell reporter, cycloheximide protein synthesis inhibition counterscreen; max response, %; 12% of 300,000 active; in the data active = max response mostly above about 13%, no sharp cut-off; inactive = mostly below about 14%; also: read at 38.3 µM for the half of the compounds with a filed dose
Shiga inhibitor: A qHTS for Small Molecule Inhibitors of Shiga Toxin; 9.2% of 290,000 active; Vero cells, Shiga toxin protein synthesis inhibition reporter; inhibition, % at 38.7 µM; AID 2315, 2010; in the data active = inhibition mostly above about 28%, no sharp cut-off; inactive = mostly below about 43%
TbPYK inhibitor: qHTS of Trypanosoma Brucei Inhibitors | Potency, µM (titrated, usually from 76.8 µM), usual class: inhibitors | AID 624173, 2012 | 0.12% of 410,000 active | TbPYK enzyme, Kinase-Glo Plus ATP luminescence, 45 min; also: nearly all actives have a fitted effect of over 50% in size
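Activity of T. brucei pyruvate kinase was followed by Kinase-Glo Plus luminescence after the enzyme reacted 45 min at room temperature with 130 uM ADP (final) and substrate. Test compounds were added before ADP at multiple concentrations.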
Numbers stand for hits; . = inactive; ? = inconclusive; / = no result shown; + = active, no number. Unless noted, calls follow the shape of the dose curve; as a rule, active = well fitted curve in the direction sought with a large enough effect; inconclusive = small, poorly fitted or top-dose-only effect, or another doubt; inactive = no such curve, though single readings can be large; an effect the other way counts as inactive or inconclusive.

SMILES | RE007 growth inh | LmPK inhibitor | FBPA Giardia inh | Cycloheximide cs | Shiga inhibitor | TbPYK inhibitor
Cc1ccccc1NC(=O)/C(C#N)=C/c1ccccc1C(F)(F)F | . | . | . | . | . | .
COc1ccc2nc(NC(=O)CN3CCN(C)CC3)sc2c1 | . | . | . | 46 | 152 | .
CC(=O)/C(=C\c1ccccc1)CC(=O)O | / | / | . | / | / | /
CSCC[C@H](NC(=O)[C@H](CC(C)C)NC(=O)[C@@H]1CCCN1C(=O)[C@H](Cc1ccccc1)NC(=O)[C@H](Cc1ccccc1)NC(=O)[C@@H]1CCC(=O)N1)C(N)=O | / | / | . | . | . | /
COc1cc2ccccc2cc1C(=O)Nc1ccc(C)cc1 | . | . | . | 25.8 | . | .
Cc1cc(=O)[nH]c(Nc2ccc(N(C)C)cc2)n1 | . | . | . | . | . | .
CC1CCCN(S(=O)(=O)c2ccc3c(c2)CCN3C(=O)CCC(=O)O)C1 (stereo unspecified) | / | / | / | / | / | .
CC1CCCCN1C(=O)CSc1nnc(-c2cccc(Cl)c2)o1 (stereo unspecified) | / | / | / | / | / | .
CC(/C=N/NC(=O)Cc1cccn1C)=C\c1ccccc1 | . | . | . | 19.9 | 74.1 | .
COc1cc(-c2nc3ccccn3c2/N=C/c2cc(OC)c(O)cc2Cl)ccc1O | ? | . | ? | 30 | 22 | .
CC(=O)Nc1cccc(OCC(=O)NCCC2=CCCCC2)c1 | . | . | . | 23 | 29 | .
N/C(=N\OC(=O)CCCc1ccccc1)c1cccc([N+](=O)[O-])c1 | . | . | . | . | . | .
COc1ccc(Nc2nc3ccccc3s2)cc1 | . | . | . | 49.7 | . | .
C=CCc1cc(F)c(S(=O)(=O)N2CCN(S(=O)(=O)c3ccc4c(c3)OCCO4)CC2)cc1F | / | / | / | . | . | /
CCCCn1c(NCc2ccc3c(c2)OCO3)nc2ccccc21 | . | . | . | 11.6 | . | .
CCC(/C=C1\Oc2ccc(OC)cc2N1C)=C\c1sc2ccccc2[n+]1CCCS(=O)(=O)[O-] | . | / | / | / | / | .
CCc1nnc(NC(=O)c2cccc(OC)c2)s1 | . | . | . | 42 | 65 | .
CC(C)(C)c1cc(OC(=O)c2ccccc2F)ccc1O | ? | . | ? | . | 33 | .
COC(=O)c1ccccc1NC(=O)Nc1cc(C(C)(C)C)on1 | . | . | . | 40 | . | .
COc1ccccc1NC(=O)c1c[nH]c2ccccc12 | . | . | . | 34 | 52 | .
CSc1nnc2c(n1)c(C)nn2-c1cccc(C)c1 | . | . | . | 20 | 36 | .
O=C(c1cc2c(ccc3ccccc32)o1)N1CCCCC1 | . | . | / | 51.9 | 90.1 | .
CN1CC(C(=O)c2ccccc2)C(C(=O)c2ccccc2)C1 (stereo unspecified) | . | . | . | 55 | 112 | .
CC1=C(C)C(=O)C(N2CCOCC2)=CC1=O | . | . | 1.4µM | . | . | .
Cc1cccc(N2CCN(C(=O)CNC(=O)c3ccccc3)CC2)c1C | . | . | / | 33.0 | 63.0 | .
SMILES | RE007 growth inh | LmPK inhibitor | FBPA Giardia inh | Cycloheximide cs | Shiga inhibitor | TbPYK inhibitor
COc1ccc(Oc2ncc3ncc(=O)n(C[C@H]4CCCO4)c3n2)cc1 | / | / | . | / | / | .
Cc1cccc(Nc2nc(CC(=O)O)cs2)c1 | . | . | . | 41 | 105 | .
Cc1ccccc1NCC(=O)N=Nc1c(O)[nH]c2ccc([N+](=O)[O-])cc12 | . | . | . | . | . | .
O=C(/C=C/c1ccc(O)c(O)c1)c1ccccc1O | ? | ? | . | 41 | 72 | .
Clc1ccc(-c2cc(CN3CCCCC3)no2)cc1Cl | . | . | . | 34 | 62 | .
CCOC(=O)C(C)On1c(-c2ccc(Cl)cc2)nc2ccc([N+](=O)[O-])cc21 (stereo unspecified) | . | . | . | . | . | .
COc1cc(/C=N/NC(=S)Nc2cccc(C(=O)O)c2)cc(OC)c1OC | . | . | ? | . | . | .
COc1ccc(CCNC(=S)NC(=O)c2ccccc2)cc1C | . | . | . | 8.4 | . | .
COc1ccc(NC(=O)CSc2oc(-c3cccs3)nc2S(=O)(=O)c2ccc(Br)cc2)c(OC)c1 | / | / | / | / | / | .
O=C(CSc1nc2c(c(=O)[nH]1)CN(Cc1ccc3c(c1)OCO3)CC2)Nc1ccc(F)cc1 | / | / | / | / | / | .
Cn1ncc2c(Nc3ccc(-c4ccccc4)cc3)ncnc21 | . | . | . | 41.4 | 75.6 | .
CCOc1ccc2[nH]c3c(NCCOC)ncnc3c2c1 | . | . | . | 29 | 67 | .
Cc1ccc(NC(=O)CCN2CCN(CCO)CC2)cc1 | . | / | / | / | / | .
CC1CCC(NC(=O)CN2C(=O)c3cccnc3Oc3ccc(Cl)cc32)CC1 (stereo unspecified) | . | . | / | 16 | . | .
NC(N)=N/N=C/c1ccccc1OC(F)F | . | . | . | . | . | .
CC(=O)Nc1nnc(-c2ccco2)o1 | . | . | . | . | . | .
O=C(NCCc1ccccc1)c1cc(S(=O)(=O)N2CCOCC2)ccc1F | . | . | . | 18.9 | . | .
CCOc1ccc(CNC(=O)C(=O)c2cn(CC(=O)N3CCOCC3)c3ccccc23)cc1OC | . | . | / | 10 | . | .
COc1cc2c(c3oc(-c4ccccc4)cc(=O)c13)C=CC(C)(C)O2 | . | . | . | 25 | 37 | .
Cc1nc(COc2ccc(C(=O)Nc3ccccc3N3CCOCC3)cc2)cs1 | . | . | . | . | 26 | .
O=C(COc1ccccc1Cl)c1ccc2c(c1)CCCC2 | . | . | . | 26 | 53 | .
COc1ccc(C(=O)NC2CC(=O)N(c3ccc4c(c3)OCCO4)C2)cc1 (stereo unspecified) | / | / | / | / | / | .
O=C1COc2cc(S(=O)(=O)CCC(=O)NC3CCCCC3)c(Cl)cc2N1 | / | / | / | / | / | .
COc1cc2c(C#N)c(N3CCOCC3)nc(N)c2c(N)n1 | . | . | ? | . | . | .
O=C1CSC2(C(=O)N(Cc3c(F)cccc3Cl)c3ccccc32)N1c1ccc(F)c(F)c1 (stereo unspecified) | / | / | / | / | / | .
CC(C(=O)Nc1ccc2c(c1)OCCO2)N1Cc2ccccc2C1=O (stereo unspecified) | . | . | / | 21 | . | .
CN(C)c1ccc(CN2CCc3nc(N4CCN(c5ccccn5)CC4)ncc3C2)cc1 | / | / | / | / | / | .
